This is part of a sample that, as a whole, favours compounds with a hit. Of some 83,000 tested, about 20% had one in any assay.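 A percent growth of 40 corresponds to 60% growth inhibition; 0 means no net growth; -100 means all cells died. Active threshold: below 10.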 Unmarked numbers belong to inactive results. The source made the active and inactive calls.
Legend:
Assay in all cases: NCI-60 one-dose screen, 48 h (100 = growth as untreated, 0 = no growth, -100 = all killed)
Conditions in all cases: 10 µM unless noted
SK-MEL-2 melanoma = system: SK-MEL-2 melanoma
EKVX NSCLC = system: EKVX NSCLC
SN12C renal = system: SN12C renal
UO-31 renal = system: UO-31 renal
TK-10 renal = system: TK-10 renal
ACHN renal = system: ACHN renal
CAKI-1 renal = system: CAKI-1 renal
A498 renal = system: A498 renal
CCRF-CEM leukemia = system: CCRF-CEM leukemia
MOLT-4 leukemia = system: MOLT-4 leukemia
SR leukemia = system: SR leukemia
RPMI-8226 leukemia = system: RPMI-8226 leukemia
OVCAR-8 ovarian = system: OVCAR-8 ovarian
OVCAR-5 ovarian = system: OVCAR-5 ovarian
SK-OV-3 ovarian = system: SK-OV-3 ovarian
IGROV1 ovarian = system: IGROV1 ovarian
OVCAR-3 ovarian = system: OVCAR-3 ovarian
NCI/ADR-RES ovarian = system: NCI/ADR-RES ovarian
OVCAR-4 ovarian = system: OVCAR-4 ovarian
HS 578T breast = system: HS 578T breast

Row | Compound | growth (SK-MEL-2 melanoma) | growth (EKVX NSCLC) | growth (SN12C renal) | growth (UO-31 renal) | growth (TK-10 renal) | growth (ACHN renal) | growth (CAKI-1 renal) | growth (A498 renal) | growth (CCRF-CEM leukemia) | growth (MOLT-4 leukemia) | growth (SR leukemia) | growth (RPMI-8226 leukemia) | growth (OVCAR-8 ovarian) | growth (OVCAR-5 ovarian) | growth (SK-OV-3 ovarian) | growth (IGROV1 ovarian) | growth (OVCAR-3 ovarian) | growth (NCI/ADR-RES ovarian) | growth (OVCAR-4 ovarian) | growth (HS 578T breast)
1 | O=[N+]([O-])c1c(S(=O)(=O)O)cc2cc(S(=O)(=O)O)ccc2c1[N+](=O)[O-] | 107% | 101% | 101% | 76.5% | 93% | 98.8% | 93.8% | 106% | 107% | 93.8% | 103% | 109% | 114% | 97.2% | 122% | 103% | 104% | 102% | – | –
2 | CCCn1c(=S)sc2c(Cl)nc(C)nc21 | 1.85% (active) | 106% | 113% | 103% | 137% | 83.1% | 63.8% | 98.5% | 72% | 116% | 123% | – | 105% | 109% | 90.5% | – | 88.6% | 106% | 85.5% | –
3 | O=S(=O)(NCCCNc1cc(-c2cn(-c3ccccc3)nc2-c2cccc(O)c2)ccn1)c1ccc(Br)cc1 | -5.21% (active) | 30.5% | 16.5% | 3.1% (active) | 32.2% | 10.2% | 13% | 25.2% | 12.2% | -5.44% (active) | – | 3.52% (active) | 19.1% | 23.4% | 20.7% | 22.4% | 22% | 16.2% | 37.4% | -3.87% (active)
4 | c1cncc(CNc2ccccc2-c2nnc(Nc3ccc4c(c3)OCCO4)o2)c1 | 15.8% | 49.8% | 37.7% | 47.1% | 63.1% | 40.4% | 34.3% | 11.3% | 14% | 22.1% | 14.1% | – | 27.1% | 43.9% | – | 40.9% | -50.3% (active) | 6.09% (active) | 44% | 77.9%
5 | O=C(/C=C/CN1CCCCC1)Nc1cc2c(Nc3ccc(F)c(Cl)c3F)ncnc2cc1OCCOC(F)F | 36.1% | 11.8% | 7.28% (active) | 10.4% | 8.8% (active) | 5.75% (active) | 5.99% (active) | -21.7% (active) | 24.6% | 1.31% (active) | 11.5% | 12.7% | 19.5% | 34.8% | – | -9.94% (active) | 0.43% (active) | 9.16% (active) | 12.9% | -7.08% (active)
6 | COc1ccc(C2NC3=C(CCCC3)C(C#N)(C#N)C2(C#N)C#N)cc1 (configuration not stated) | 98.8% | 88.2% | 88.7% | 75.7% | 79.7% | 37.1% | 78% | 111% | 7.38% (active) | 9.29% (active) | 1.12% (active) | 79.9% | 104% | 97.1% | – | – | 43% | 101% | 98.1% | –
7 | NC(=O)c1c(NC(=O)c2ccc(OCC3CCCO3)cc2)sc2c1CCCC2 (configuration not stated) | 84.9% | 89.6% | 90.7% | 35% | 126% | 106% | 108% | 86.5% | 79.9% | 99.3% | – | 83.7% | 104% | 101% | 119% | -23.3% (active) | 108% | 97.1% | 115% | -24.5% (active)

Source: PubChem BioAssay (NCI)
